Test results published in PubChem BioAssay (Tox21).
Inconclusive results are not listed. The source made the active and inactive calls. Unless noted, calls come from the whole dose curve.

How the values were obtained:
[1] = Nuclear factor erythroid 2-related factor 2/antioxidant responsive element (Nrf2/ARE) small molecule agonists: qHTS cell viability counter screen in human keratinocytes (AID 1919968; active = well fitted curve in the direction sought with a large enough effect in the repeat runs; an effect the other way counts as inactive or inconclusive; note: nearly all actives have a fitted effect of over 55% in size; note: potency is the fitted concentration of half-maximal effect)
How it was run: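 After a 5 h attachment period, ARE-reporter keratinocytes were dosed with compounds in DMSO and then cultured 23 h at 37 C. Cell viability came from CellTiter-Fluor signal read after a further 1 h.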

[2] = Nuclear factor erythroid 2-related factor 2/antioxidant responsive element (Nrf2/ARE) small molecule agonists: luciferase reporter gene qHTS assay in human keratinocytes (AID 1919969); note: nearly all actives have a fitted effect of over 35% in size; note: potency is the fitted concentration of half-maximal effect
[3] = molecular target: Gonadotropin-releasing hormone receptor (Homo sapiens) (UniProt P30968); assay: Human gonadotropin-releasing hormone receptor (GnRHR) small molecule agonists, calcium flux assay in GnRHR-HEK293 cells (AID 1920063); note: nearly all actives have a fitted effect of over 35% in size
Chain of Gonadotropin-releasing hormone receptor (Homo sapiens) (P30968 whole entry, looked up): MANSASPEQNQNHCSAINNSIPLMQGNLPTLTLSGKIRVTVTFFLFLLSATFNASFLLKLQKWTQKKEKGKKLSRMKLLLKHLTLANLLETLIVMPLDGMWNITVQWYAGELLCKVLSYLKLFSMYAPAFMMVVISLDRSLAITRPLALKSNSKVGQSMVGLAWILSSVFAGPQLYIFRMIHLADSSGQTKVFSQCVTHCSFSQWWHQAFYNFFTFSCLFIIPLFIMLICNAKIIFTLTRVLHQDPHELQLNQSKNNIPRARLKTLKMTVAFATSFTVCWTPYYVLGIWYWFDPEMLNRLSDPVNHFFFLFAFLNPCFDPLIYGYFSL
How it was run: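 We seeded human GnRHR-expressing HEK293 cells for 18 hours, loaded them with calcium dye for an hour at 37 C, added test compounds, and recorded fluorescence intensity kinetically for three minutes.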

[4] = molecular target: KiSS-1 receptor (Homo sapiens) (UniProt Q969F8); assay: Human kisspeptin (KISS1R) small molecule agonists, calcium flux assay in KISS1R-HEK293 cells (AID 1920064; active = well fitted curve in the direction sought with a large enough effect in the repeat runs; an effect the other way counts as inactive or inconclusive)
Chain of KiSS-1 receptor (Homo sapiens) (Q969F8 whole entry, looked up): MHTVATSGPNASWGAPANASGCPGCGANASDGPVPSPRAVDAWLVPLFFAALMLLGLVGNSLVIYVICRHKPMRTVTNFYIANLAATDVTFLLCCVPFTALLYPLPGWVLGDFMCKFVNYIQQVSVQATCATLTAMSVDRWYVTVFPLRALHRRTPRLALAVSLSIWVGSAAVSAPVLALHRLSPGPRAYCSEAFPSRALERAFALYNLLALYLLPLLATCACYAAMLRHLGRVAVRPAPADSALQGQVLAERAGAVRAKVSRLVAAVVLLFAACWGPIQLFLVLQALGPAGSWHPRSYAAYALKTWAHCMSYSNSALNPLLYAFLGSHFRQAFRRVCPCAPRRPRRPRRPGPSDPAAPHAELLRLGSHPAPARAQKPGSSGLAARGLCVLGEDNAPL
How it was run: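 Kinetic calcium assay, 1 s sampling over 3 min at Ex/Em 480/540, in HEK293 cells engineered with human KISS1R; compounds delivered in DMSO after 1 h dye loading.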

[5] = G protein-coupled receptor (GPCR) small molecule agonists, calcium flux assay: HEK293 wild type cell line counter screen (AID 1920065)
How it was run: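 Calcium-sensitive dye, loaded 1 h at 37 C into cells cultured 18 h, reports compound-evoked calcium release as fluorescence (Ex/Em 480/540), measured over 3 min. Agonist mode; 15-point titrations, triplicate.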

[6] = p53 small molecule agonists, cell-based qHTS assay with human liver microsomes (AID 1963577);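 note: p53 response element beta-lactamase reporter cells with liver microsomes plus NADPH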
How it was run: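 Metabolically competent format: test substances, human liver microsomes and NADPH (both 0.5 mg/mL final) incubated with p53RE-bla cells 16 h at 37 C. Beta-lactamase reporter signal then quantified by fluorescence.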

[7] = p53 small molecule agonists, cell-based qHTS assay with rat liver microsomes (AID 1963578)
How it was run: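 Each plate received p53RE-bla cells, then compound, then rat liver microsomes and NADPH (both 0.5 mg/mL final). Plates were held 16 h at 37 C, and beta-lactamase activity was detected with LiveBLAzer over 2 h.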

[8] = p53 small molecule agonists, cell-based qHTS assay with human liver microsomes: qHTS cell viability counter screen (AID 1963579); note: nearly all actives have a fitted effect of over 45% in size; note: potency is the fitted concentration of half-maximal effect
How it was run: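 Tox21 library compounds, delivered from DMSO stocks, were tested on p53RE-bla cells together with 0.5 mg/mL human liver microsomes and 0.5 mg/mL NADPH (final) over 16 h at 37 C; CellTiter-Glo luminescence served as the cytotoxicity measure.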

[9] = p53 small molecule agonists, cell-based qHTS assay with rat liver microsomes: qHTS cell viability counter screen (AID 1963580); note: nearly all actives have a fitted effect of over 45% in size; note: potency is the fitted concentration of half-maximal effect
How it was run: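 In HCT-116 cells carrying a p53 response element-bla reporter, compounds were metabolically activated in situ by rat liver microsomes with NADPH over 16 h. Cell ATP content then served as the cytotoxicity measure.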

[10] = molecular target: 5-hydroxytryptamine receptor 2A (Homo sapiens) (UniProt P28223); assay: 5-hydroxytryptamine receptor 2A (HTR2A) small molecule antagonists, cell-based qHTS assay (AID 1963586); note: nearly all actives have a fitted effect of over 45% in size; note: potency is the fitted concentration of half-maximal effect
Chain of 5-hydroxytryptamine receptor 2A (Homo sapiens) (P28223 whole entry, looked up): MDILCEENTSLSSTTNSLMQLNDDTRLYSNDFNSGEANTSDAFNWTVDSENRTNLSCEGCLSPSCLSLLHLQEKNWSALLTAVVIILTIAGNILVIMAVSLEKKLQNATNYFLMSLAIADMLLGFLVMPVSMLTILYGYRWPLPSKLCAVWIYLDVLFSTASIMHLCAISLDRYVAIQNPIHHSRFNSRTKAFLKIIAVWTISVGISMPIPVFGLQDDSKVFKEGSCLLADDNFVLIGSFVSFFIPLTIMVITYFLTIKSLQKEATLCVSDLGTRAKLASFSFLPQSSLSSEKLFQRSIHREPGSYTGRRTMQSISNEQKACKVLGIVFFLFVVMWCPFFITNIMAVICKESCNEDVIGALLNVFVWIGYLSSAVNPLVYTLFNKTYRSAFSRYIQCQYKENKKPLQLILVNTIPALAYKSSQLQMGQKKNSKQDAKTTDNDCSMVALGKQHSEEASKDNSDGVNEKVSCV
How it was run: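 Antagonist-mode intracellular calcium assay: DOI (4 nM) added after 5 min compound pre-incubation at room temperature to dye-loaded HTR2A-CHO cells. Fluorescence followed for 3 min, sampled every second.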

[11] = molecular target: 5-hydroxytryptamine receptor 2A (Homo sapiens) (UniProt P28223); assay: 5-hydroxytryptamine receptor 2A (HTR2A) small molecule agonists, cell-based qHTS assay (AID 1963587); note: nearly all actives have a fitted effect of over 30% in size
How it was run: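 HTR2A-CHO cells, plated 18 h at 37 C/5% CO2, dye-loaded 1 h at 37 C; compounds in DMSO added by pin tool (agonist mode). Intracellular calcium flux read as kinetic fluorescence on FDSS over 2 min at 1 s intervals.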

[12] = molecular target: Muscarinic acetylcholine receptor M1 (Homo sapiens) (UniProt P11229); assay: Cholinergic receptor muscarinic 1 (CHRM1) small molecule antagonists, cell-based qHTS assay (AID 1963588); note: nearly all actives have a fitted effect of over 40% in size; note: potency is the fitted concentration of half-maximal effect
Chain of Muscarinic acetylcholine receptor M1 (Homo sapiens) (P11229 whole entry, looked up): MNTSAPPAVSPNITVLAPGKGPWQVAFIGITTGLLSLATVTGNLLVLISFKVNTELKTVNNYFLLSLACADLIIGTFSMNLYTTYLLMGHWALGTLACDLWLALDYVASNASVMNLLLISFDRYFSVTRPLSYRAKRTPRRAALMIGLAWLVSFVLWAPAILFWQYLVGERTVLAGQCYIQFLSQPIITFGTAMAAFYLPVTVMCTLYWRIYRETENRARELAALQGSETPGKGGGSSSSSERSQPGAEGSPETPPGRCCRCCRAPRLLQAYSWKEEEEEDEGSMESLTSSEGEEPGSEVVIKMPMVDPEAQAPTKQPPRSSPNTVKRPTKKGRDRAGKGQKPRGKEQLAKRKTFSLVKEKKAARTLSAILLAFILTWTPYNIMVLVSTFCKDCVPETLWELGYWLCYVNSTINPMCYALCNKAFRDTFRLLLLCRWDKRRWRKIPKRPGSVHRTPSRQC
How it was run: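 CHRM1-CHO calcium-flux assay, antagonist mode. Cells were seeded 18 h, dye-loaded 1 h at 37 C and given compound for 5 min at RT, then acetylcholine was added at 50nM. FDSS fluorescence was read 3 min; 15 concentrations, three runs.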

[13] = molecular target: Muscarinic acetylcholine receptor M1 (Homo sapiens) (UniProt P11229); assay: Cholinergic receptor muscarinic 1 (CHRM1) small molecule agonists, cell-based qHTS assay (AID 1963589); note: nearly all actives have a fitted effect of over 35% in size
How it was run: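 Measures agonist-induced intracellular calcium rise. Stable human CHRM1 CHO line, 1 h dye load at 37 C, compounds from DMSO, kinetic fluorescence read.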

[14] = molecular target: Beta-2 adrenergic receptor (Homo sapiens) (UniProt P07550); assay: Adrenergic beta2 receptor (ADRB2) small molecule antagonists, cell-based qHTS assay (AID 1963592); note: series mostly up to about 92 µM; nearly all actives have a fitted effect of over 50% in size
Chain of Beta-2 adrenergic receptor (Homo sapiens) (P07550 whole entry, looked up): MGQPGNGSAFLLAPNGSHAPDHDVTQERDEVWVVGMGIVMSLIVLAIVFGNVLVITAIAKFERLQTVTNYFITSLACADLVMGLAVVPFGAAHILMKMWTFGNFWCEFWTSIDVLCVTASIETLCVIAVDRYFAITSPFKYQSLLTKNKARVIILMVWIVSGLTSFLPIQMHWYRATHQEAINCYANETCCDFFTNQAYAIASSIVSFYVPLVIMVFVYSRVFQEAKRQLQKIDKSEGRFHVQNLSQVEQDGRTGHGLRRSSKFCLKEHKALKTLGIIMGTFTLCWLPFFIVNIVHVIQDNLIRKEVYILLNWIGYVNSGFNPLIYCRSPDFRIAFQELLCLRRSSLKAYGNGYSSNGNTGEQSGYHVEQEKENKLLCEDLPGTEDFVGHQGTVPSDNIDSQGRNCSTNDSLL
How it was run: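 Cells (CHO, stable ADRB2 overexpression) incubated 18-20hr at 37C; compounds added from DMSO; agonist mix (1nM isoproterenol, 100uM IBMX, 25uM Ro-20-1724) added; 0.5hr RT; d2-cAMP and anti-cAMP-cryptate added; 1hr RT; 665/615 nm read.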

[15] = molecular target: D(2) dopamine receptor (Homo sapiens) (UniProt P14416); assay: Dopamine D2 receptor (DRD2) small molecule antagonists, cell-based qHTS assay (AID 1963595; active = well fitted inhibition curve with a large enough effect in the signal ratio in the repeat runs, with a control signal flat; the % refers to the signal ratio; note: potency is the fitted concentration of half-maximal effect)
Chain of D(2) dopamine receptor (Homo sapiens) (P14416 whole entry, looked up): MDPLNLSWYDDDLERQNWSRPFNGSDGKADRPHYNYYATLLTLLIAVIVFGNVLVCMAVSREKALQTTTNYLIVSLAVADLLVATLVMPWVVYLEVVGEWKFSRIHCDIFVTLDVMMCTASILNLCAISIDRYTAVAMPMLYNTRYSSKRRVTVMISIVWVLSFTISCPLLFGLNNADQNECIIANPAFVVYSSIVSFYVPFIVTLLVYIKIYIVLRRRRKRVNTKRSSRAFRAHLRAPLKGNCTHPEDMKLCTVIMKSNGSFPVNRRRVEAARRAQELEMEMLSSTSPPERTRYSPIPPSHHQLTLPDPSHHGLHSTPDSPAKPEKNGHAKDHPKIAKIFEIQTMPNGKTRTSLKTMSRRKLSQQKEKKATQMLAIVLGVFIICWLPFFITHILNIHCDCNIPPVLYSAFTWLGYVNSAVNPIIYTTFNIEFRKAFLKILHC
How it was run: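 Antagonism was scored as restored cAMP in HEK293-DRD2 cells. These cells were stimulated with 200 nM NKH477 and 12 nM quinpirole for 30 min at room temperature, in the presence of 0.1 mM Ro20-1724.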

[16] = molecular target: D(2) dopamine receptor (Homo sapiens) (UniProt P14416); assay: Dopamine D2 receptor (DRD2) small molecule agonists, cell-based qHTS assay (AID 1963594); note: nearly all actives have a fitted effect of over 35% in size
How it was run: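 HEK293 cells stably expressing DRD2 were cultured 24 h at 37 C, then given Ro20-1724 (0.1 mM final) and compounds for 10 min at room temperature. NKH477 (200nM) was then added for 30 min. cAMP was read by HTRF.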

[17] = p53 small molecule agonists, cell-based qHTS assay (AID 1963582; active = well fitted activation curve with a large enough effect in the signal ratio in the repeat runs, not every such curve was filed as active; the % refers to the signal ratio)
How it was run: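 In this cell-based concentration-response screen, a p53 response element drives beta-lactamase; cells received DMSO-borne compounds after 5 h culture and were incubated a further 16 h before FRET substrate development.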

[18] = cAMP Responsive Elements (CRE) small molecule agonists, cell-based qHTS assay (AID 1963590)
How it was run: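 A CRE-responsive beta-lactamase reporter in HEK 293T cells was used. Treatment ran 3 h at 37 C; detection used LiveBLAzer B/G FRET substrate for 2 h at room temperature.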

[19] = cAMP Responsive Elements (CRE) small molecule antagonists, cell-based qHTS assay (AID 1963591; active = well fitted inhibition curve with a large enough effect in the signal ratio in the repeat runs, not every such curve was filed as active; the % refers to the signal ratio)
How it was run: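 HEK293T cells carrying a CRE-driven beta-lactamase reporter receive compound and NKH477 (0.25 uM final) for 3 h. Fluorescence from LiveBLAzer B/G FRET substrate is read after 2 h at room temperature.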

[20] = p53 small molecule agonists, cell-based qHTS assay: qHTS cell viability counter screen (AID 1963581); note: nearly all actives have a fitted effect of over 45% in size
How it was run: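 Following 5 h attachment, HCT-116 p53RE-bla cells took up compound for 16 h at 37 C; the reporter was read with B/G FRET substrate (2 h RT), and viability then via CellTiter-Glo ATP luminescence.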
% is set by controls: 0 for no effect and ±100 for the full control effect.

CCOC(=O)C(Cl)Cc1cc(-n2nc(C)n(C(F)F)c2=O)c(F)cc1Cl (centres undefined)
inactive: Potency [1] | Potency [2] | Potency [3] | Potency [4] | Potency [5] | Potency [6] | Potency [7] | Potency [8] | Potency [9] | Potency [10] | Potency [11] | Potency [12] | Potency [13] | Potency [14] | Potency [15]

Clc1ccc(CCC(Cn2ccnc2)Sc2c(Cl)cccc2Cl)cc1 (centres undefined)
inactive: Potency [3] | Potency [4] | Potency [5] | Potency [6] | Potency [7] | Potency [8] | Potency [9] | Potency [11] | Potency [12] | Potency [13] | Potency [14] | Potency [16]
active: Potency [1] 29.8 µM | Potency [2] 13.3 µM

O=C(CCCN1CCC(n2c(=O)[nH]c3ccccc32)CC1)c1ccc(F)cc1
inactive: Potency [1] | Potency [2] | Potency [3] | Potency [4] | Potency [5] | Potency [6] | Potency [7] | Potency [8] | Potency [9] | Potency [17] | Potency [13] | Potency [18] | Potency [16]
active: Potency [10] 1.83 µM | Potency [12] 2.05 µM | Potency [15] 0.0422 µM

FC(F)OC(F)(F)C(F)Cl (centres undefined)
inactive: Potency [1] | Potency [2] | Potency [3] | Potency [4] | Potency [5] | Potency [6] | Potency [7] | Potency [8] | Potency [9] | Potency [17] | Potency [10] | Potency [11] | Potency [13] | Potency [18] | Potency [19] | Potency [14] | Potency [15]

Cn1cc(C2=C(c3cn(C4CCN(Cc5ccccn5)CC4)c4ccccc34)C(=O)NC2=O)c2ccccc21
inactive: Potency [2] | Potency [3] | Potency [4] | Potency [5] | Potency [6] | Potency [7] | Potency [8] | Potency [9] | Potency [10] | Potency [12] | Potency [13] | Potency [14] | Potency [16] | Potency [15]
active: Potency [1] 4.22 µM

CC[C@]1(O)CC[C@H]2[C@@H]3CCC4=CCCC[C@@H]4[C@H]3CC[C@@]21C
inactive: Potency [1] | Potency [2] | Potency [3] | Potency [4] | Potency [5] | Potency [6] | Potency [7] | Potency [8] | Potency [9] | Potency [20] | Potency [18] | Potency [19] | Potency [14] | Potency [16] | Potency [15]

S=C=Nc1cccc2ccccc12
inactive: Potency [3] | Potency [4] | Potency [5] | Potency [6] | Potency [7] | Potency [8] | Potency [9] | Potency [20] | Potency [18] | Potency [14] | Potency [16] | Potency [15]
active: Potency [1] 27 µM | Potency [2] 15.2 µM

CCN[C@@H](C)Cc1ccccc1
inactive: Potency [1] | Potency [2] | Potency [3] | Potency [4] | Potency [5] | Potency [6] | Potency [7] | Potency [8] | Potency [9] | Potency [17] | Potency [10] | Potency [11] | Potency [12] | Potency [13] | Potency [18] | Potency [19] | Potency [15]

CSSC
active: Potency [2] 31 µM
inactive: Potency [1] | Potency [3] | Potency [4] | Potency [5] | Potency [6] | Potency [7] | Potency [8] | Potency [9] | Potency [17] | Potency [10] | Potency [11] | Potency [12] | Potency [13] | Potency [19] | Potency [14] | Potency [16] | Potency [15]

N#CC(CCc1ccc(Cl)cc1)(Cn1cncn1)c1ccccc1 (centres undefined)
inactive: Potency [1] | Potency [2] | Potency [3] | Potency [4] | Potency [5] | Potency [6] | Potency [7] | Potency [8] | Potency [9] | Potency [10] | Potency [13] | Potency [16]

Oc1cc(Cl)c(Cl)c(Cl)c1Cl
active: Potency [1] 53.2 µM | Potency [2] 53.2 µM | Potency [8] 17.8 µM | Potency [9] 17.8 µM
inactive: Potency [3] | Potency [4] | Potency [5] | Potency [6] | Potency [7] | Potency [10] | Potency [11] | Potency [13] | Potency [16] | Potency [15]

O=[N+]([O-])c1ccc(CCl)cc1
inactive: Potency [1] | Potency [3] | Potency [4] | Potency [5] | Potency [6] | Potency [7] | Potency [8] | Potency [9] | Potency [17] | Potency [11] | Potency [12] | Potency [18] | Potency [19] | Potency [14] | Potency [16] | Potency [15]
active: Potency [2] 60.1 µM

Clc1ccc(C2(Cn3cncn3)CC(Br)CO2)c(Cl)c1 (centres undefined)
inactive: Potency [1] | Potency [2] | Potency [3] | Potency [4] | Potency [5] | Potency [6] | Potency [7] | Potency [8] | Potency [9] | Potency [20] | Potency [12] | Potency [13] | Potency [19] | Potency [14] | Potency [16]

CC1=C(C(=O)O)N2C(=O)[C@@H](N)[C@H]2SC1
inactive: activity change, negative = cytotoxicity [1] 0.0817% [at 19 µM] | activity, positive = activation [2] -0.189% [at 19 µM] | activity change [3] 0.673% [at 11.8 µM, hits give high values] | activation [4] 0.11% [at 15.8 µM] | activation [5] -0.375% [at 11.8 µM] | activation [6] -0.214% [at 13.5 µM] | activation [7] -0.0529% [at 13.6 µM] | activity change, negative = cytotoxicity [8] 0.455% [at 13.5 µM] | activity change, negative = cytotoxicity [9] 4.3e-05% [at 13.5 µM] | activation [17] 0.428% [at 13.5 µM] | activity, negative = inhibition [10] 25.1% [at 12.7 µM] | activation [11] 1.93% [at 15.9 µM] | activity, negative = inhibition [12] -6.26% [at 12.6 µM] | activation [13] 0% [at 15.8 µM] | activation [18] -0.165% [at 19 µM] | activity change, negative = inhibition [19] -4.67% [at 18.9 µM] | activity change, negative = inhibition [14] 2.77% [at 19 µM] | activity change, negative = inhibition [15] -2.19% [at 18.9 µM]

CC(Cc1ccc(OCC(=O)O)cc1)NCC(O)c1csc(C(F)(F)F)n1 (centres undefined)
inactive: Potency [1] | Potency [2] | Potency [3] | Potency [4] | Potency [5] | Potency [6] | Potency [7] | Potency [8] | Potency [9] | Potency [17] | Potency [10] | Potency [11] | Potency [12] | Potency [13] | Potency [18] | Potency [19] | Potency [15]
